In all, about 200,000 compounds went through this assay and about 18,000 (9%) were called active. No stated cut-off is given here; in the data, active means inhibition above about 50%; inactive means the rest. Only a selection was taken, and actives are over-represented in it overall.

A short description of this assay: antileishmanial activity against promastigotes – primary screen (AID 1063).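 Further: promastigotes grown with compound for 44 hours at 28 °C.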 The note with it: Leishmania major promastigotes, resazurin fluorescence viability; at 10 µM; active compounds read high.
In general, inhibition refers to the relative decrease from the control value, in per cent. On to `NC(=O)C1CCN(Cc2nc3c(Br)cc(Br)cc3c(=O)[nH]2)CC1`, for which the inhibition was -13% (inactive).
To `Cc1ccccc1N1CCN(CCCOc2ccc3c(C)cc(=O)oc3c2)CC1` belongs 42.5% (inactive).
To `O=C(Cc1c(F)cccc1Cl)Nc1ncc([N+](=O)[O-])s1` belongs 15.8% (inactive).
Turning to `Cc1onc(-c2ccccc2Cl)c1C(=O)OCC(=O)c1ccccc1`, the inhibition is 88% (active).
Consider `COc1ccc(-n2c(O)c(C=NCC(c3ccco3)N3CCCC3)c3ccccc3c2=O)cc1OC` (configuration not stated), for which the inhibition is 2.68% (inactive).
To `COc1ccc(-n2c(C)nn(CC3CC3)c2=O)cc1` belongs -6.72% (inactive).
Take `Cc1ccc2nc(-c3cccnc3)c(NC3CCCC3)n2c1`: the inhibition was 63.7% (active).
Under `COc1cccc2c(=O)n(CC(=O)N3CCCCCC3)ccc12` stands -6.35% (inactive).
To `CNC(=O)NC(=O)C(C)N1CCN(C/C=C/c2ccccc2)CC1` (configuration not stated) belongs 9.45% (inactive); to `CC(C)CC(=O)NC(=S)Nc1ccc(F)cc1F`, -0.93% (inactive); to `Nc1ccc(S(=O)(=O)Nc2nccc(/C=C/c3ccc(Br)s3)n2)cc1`, 1.78% (inactive).
On to `Cc1ccnc(N2CCCC(C(=O)Nc3cc(F)ccc3C)C2)n1` (configuration not stated), for which the inhibition was -1.61% (inactive).
Consider `COc1cc2c(cc1OC)C(c1ccc(C)o1)CC(=O)N2` (configuration not stated), for which the inhibition was -5.73% (inactive).
To `COc1ccc(CCNc2ncnc3nc[nH]c23)cc1OC` belongs 5.03% (inactive).
To `O=c1[nH]n(-c2cccc(Cl)c2)c2ncccc12` belongs -7.31% (inactive).
For the compound `CN(C)c1ccc(NC(=O)CSc2n[nH]c(-c3ccco3)n2)cc1`, the inhibition is 47% (inactive).
Take `CC(CNc1ccc([N+](=O)[O-])c2cccnc12)Nc1c([N+](=O)[O-])cc(C(F)(F)F)cc1[N+](=O)[O-]` (configuration not stated): the inhibition was 76.9% (active).
On to `Cc1ccc(C(=O)NC(=S)NCc2cccnc2)cc1`, for which the inhibition was 2.7% (inactive).
Consider `O=C(CC(O)(C(F)(F)F)C(F)(F)F)Nc1ccc(Cl)c(Cl)c1`, for which the inhibition was 100% (active).
Under `CC(=O)N1C(C)c2ccccc2C(C)(C)CC12CCCCC2` (configuration not stated) stands 10.5% (inactive); under `COc1ccc(/C=C2\SC(=S)N(CC(=O)NNC(=O)c3ccncc3)C2=O)cc1`, -5.15% (inactive).
For `Cc1cccc(C(=O)Nc2ccccc2C(=O)NCc2cccnc2)c1`, the inhibition is -3.01% (inactive).
Under `CCOc1ccc(Br)cc1S(=O)(=O)N1CCC(C(=O)O)CC1` stands -5.93% (inactive); under `Cc1cccc(CSc2nc3c(c(=O)n2C)SCC3)c1`, 7.35% (inactive).
To `Cc1c(NC(=S)NC(=O)CCc2ccccc2)c(=O)n(-c2ccccc2)n1C` belongs -2.93% (inactive); to `CCCCCN(C(=O)NC(=O)Nc1cccc(C)c1C)S(C)(=O)=O`, -14.4% (inactive).
To `CCOc1ccccc1Oc1cn[nH]c1-c1ccc(OC)cc1O` belongs 50.6% (active).
Take `Cc1ccnc(Nc2nc3ccccc3s2)n1`: the inhibition is 11.8% (inactive).
To `O=C(Nc1nc2ccc(S(=O)(=O)N3CCCC3)cc2s1)C1CCCO1` (configuration not stated) belongs 2.48% (inactive).
To `Cc1ccnc(NC(=O)CCC(=O)N(CC(=O)NCc2ccccc2)Cc2ccco2)c1` belongs -5.25% (inactive); to `CCOC(=O)C1=C(CC)Nc2ccccc2N=C1N`, -8.37% (inactive); to `CCOc1ccc(CN2CCN(Cc3ccc(C)o3)CC2CCO)cc1` (configuration not stated), -0.08% (inactive).
To `O=C(NCCN1CCOCC1)c1cc(Sc2cccc(Cl)c2)nc2ccccc12` belongs 1.33% (inactive); to `Fc1ccc(CNCc2ccc(Br)cc2)cc1`, 84.8% (active).
With `CCNc1ccc(C(=O)OCC(=O)N2c3ccccc3NC(=O)C2(C)C)cc1[N+](=O)[O-]`, the inhibition is 54.4% (active).
Under `O=C(CCN1C(=O)C2C3C=CC(C3)C2C1=O)Oc1ccc2ccccc2c1` (configuration not stated) stands 24% (inactive).
Turning to `COc1ccc(C)cc1NC(=O)CSc1nnc(CC(=O)Nc2ccccc2F)n1C`, the inhibition is -0.88% (inactive).
To `CN(CCC1CCOCC1)Cc1cn[nH]c1-c1ccc(-c2ccccc2)cc1` belongs 66.8% (active); to `Cc1ccc(C(=O)N/C(=C\c2cccs2)C(=O)NCCc2ccccn2)cc1C`, 16.6% (inactive); to `Cc1cccc2cc(C#N)c(N3CCCC3)nc12`, 4.74% (inactive).
Regarding `CCSC1=NCCN1C(=O)c1ccc(S(=O)(=O)N(CC)CC)cc1`, the inhibition is 2.69% (inactive).
For the compound `Cc1ccc(-c2csc(N(Cc3ccco3)C(=O)c3cccs3)n2)cc1`, the inhibition was 100% (active).
To `N#Cc1c(NC(=O)CCCl)sc2c1CCCCC2` belongs -0.81% (inactive).
To `CCC1CCCCN1CCCNC(=O)Cn1nc(-c2ccccc2)ccc1=O` (configuration not stated) belongs -4.42% (inactive).
On to `COC(=O)c1c(NC(=O)CCCC(=O)O)sc2c1CCCCC2`, for which the inhibition was -4.64% (inactive).
In the case of `CC(C)(C)OC(=O)N/N=C/c1cn(-c2ccccc2)nc1-c1cccnc1`, the inhibition is 21.8% (inactive).
To `COc1ccc(/C=C/CN2CCCC(C(=O)c3cc(F)ccc3F)C2)cc1` (configuration not stated) belongs 81.1% (active); to `COc1cc(OC)c(C(=O)N2CCCC2)cc1OC`, -1.38% (inactive).
In the case of `COCCCNC(=O)CNC(=S)N(Cc1cc(OC)c(OC)c(OC)c1)C1CCCC1`, the inhibition was -3.29% (inactive).
For the compound `S=C(NCC1COc2ccccc2O1)Nc1ccc(Br)cc1` (configuration not stated), the inhibition is -3.43% (inactive).
Under `O=C(CC(=O)N/N=C\c1ccc(F)cc1)NCCc1ccccc1` stands -0.64% (inactive); under `O=C1/C(=C\c2cccnc2)CN(Cc2ccccc2)C/C1=C\c1cccnc1`, 100% (active).
To `CCC(CC)C(=O)N1CCN(c2cccc(C)c2C)CC1` belongs -3.72% (inactive); to `Cc1ccc2nsnc2c1S(=O)(=O)N1CCCC1C(=O)O` (configuration not stated), -8.56% (inactive); to `Cc1ccccc1NC(=O)CSC1=NCCN1`, -2.55% (inactive).
Take `CN(C(=O)COc1ncnc2c1cnn2-c1ccccc1)C1CCCCC1`: the inhibition was 0.81% (inactive).
Under `Cc1ccnc(NC(=O)c2ccc(Cl)c([N+](=O)[O-])c2)c1` stands 28.8% (inactive); under `Cc1cnc(C(=O)OCC(=O)N2CCc3ccccc32)cn1`, 5.21% (inactive); under `O=[N+]([O-])c1c(NCCO)cc(Sc2nc3ccccc3s2)c2nonc12`, 61.2% (active).
Consider `Cc1cc(NC(C)C)n2c(nc3ccccc32)c1C#N`, for which the inhibition is 0.11% (inactive).
Turning to `O=C(c1cc2c(s1)CCC2)N1CCN(c2ccccc2)CC1`, the inhibition is 93.8% (active).
Regarding `COCC(C)NC(=O)COc1nncc2ccccc12` (configuration not stated), the inhibition is 4.91% (inactive).
Under `CC(NC(=S)Nc1ccc(OC(F)F)cc1)c1ccc(F)cc1` (configuration not stated) stands 36.8% (inactive).
Under `CC1=CC(C)(C)Nc2ccc(OC(=O)C(Cc3ccccc3)N3C(=O)C4CCCCC4C3=O)cc21` (configuration not stated) stands 65.6% (active).
Take `CC(=O)Nc1ccc(Nc2nc3c(S(=O)(=O)c4ccc(C)c(C)c4)nnn3c3ccccc23)cc1`: the inhibition is 3.4% (inactive).
To `COc1cc2c(cc1OC)C(c1ccncc1)CC(=O)N2` (configuration not stated) belongs -6.82% (inactive).
Take `Nc1nnnn1CC(=O)N/N=C/c1ccc(-c2cccc(Cl)c2)o1`: the inhibition was -9.69% (inactive).
To `O=C(Nc1ccccc1C(=O)N1CCOCC1)c1ccc(Cl)cc1` belongs 1.24% (inactive).
Regarding `Cc1ccccc1OCCOc1ccc([N+](=O)[O-])cc1/C=N/n1cnnc1`, the inhibition is 37.6% (inactive).
Take `O=C(CN1C(=O)c2cccc3cccc1c23)Nc1ccccc1`: the inhibition was -9.01% (inactive).
To `CC(C)N1CCC(=NNc2ccc([N+](=O)[O-])cc2S(=O)(=O)N2CCOCC2)CC1` belongs 100% (active); to `CCc1cc2c(=O)c(-c3nc4ccccc4n3C)c(CCCC(=O)O)oc2cc1OC(=O)C(C)(C)C`, -1.6% (inactive); to `O=C(O)c1ccccc1-c1ccccc1C(=O)Nc1nccs1`, -1.78% (inactive).
For `CCOC(=O)c1oc2c(CN3CCN(C)CC3)c(O)ccc2c(=O)c1-c1ccc(Br)cc1`, the inhibition was 23.6% (inactive).
Under `COc1ccc(-c2nc3ccccc3n2CCC(C)C)cc1OC` stands 66.8% (active).
For the compound `O=C(CCN1CCCCC1)N=Nc1c(O)[nH]c2ccccc12`, the inhibition was 11.4% (inactive).
To `Nc1ccc(C(=O)OCC(=O)NC2CCCc3ccccc32)cc1[N+](=O)[O-]` (configuration not stated) belongs -5.78% (inactive).
Under `COC(=O)c1ccc(COC(=O)c2cnccn2)cc1` stands -1.35% (inactive); under `Cc1cccc2cc(CN(Cc3nnnn3Cc3ccccc3)C3CCCC3)c(=O)[nH]c12`, 36.7% (inactive).
Under `COc1cccc(NC(=O)Nc2nnc(N3CCCCC3C)s2)c1` (configuration not stated) stands 3.59% (inactive).
As to `Cc1nc(N2CCC(C)CC2)c2c(C)c(C(=O)Nc3cc(F)ccc3C)sc2n1`, the inhibition is 72.2% (active).
Under `COc1ccc(CCNC(=O)COC(=O)/C=C/c2cccs2)cc1OC` stands 4.8% (inactive); under `Cc1cc(NS(=O)(=O)c2ccc(NC(=S)NC(=O)c3ccc(F)cc3Cl)cc2)no1`, 48.3% (inactive); under `CC(=O)NC1=NN(C(C)=O)C(C)(CCS(=O)(=O)c2ccc(Cl)c(Cl)c2)S1` (configuration not stated), -0.49% (inactive).
To `Cc1ccccc1-c1nc(C#N)c(NCc2ccco2)o1` belongs -3.77% (inactive); to `O=C(CCc1ccccc1)NCc1cccnc1`, -1.64% (inactive); to `c1ccc2c(c1)OCC(c1nn3cnnc3s1)O2` (configuration not stated), -7.7% (inactive).
With `CCCCCC(=O)Nc1ccc(C(=O)N/N=C/c2ccc([N+](=O)[O-])cc2)cc1`, the inhibition is 34.7% (inactive).
For `O=C(NC1CCCCC1)n1c(=O)oc2cc(S(=O)(=O)N3CCCCC3)ccc21`, the inhibition is 2.93% (inactive).
In the case of `CCc1ccccc1NC(=O)Cc1cn(C)c2ccccc12`, the inhibition is 1.32% (inactive).
To `O=[N+]([O-])c1ccccc1Nc1ccc(O)cc1` belongs 5.07% (inactive).
As to `NS(=O)(=O)c1cccc(NC(=O)COC(=O)/C=C/c2ccco2)c1`, the inhibition is -5.99% (inactive).
`O=C(N/N=C/c1ccc(OCc2ccccc2)cc1)c1ccc(O)cc1`: the inhibition was 12.5% (inactive).
Take `COc1ccc2[nH]c(=O)c(CNc3ccc(C)c(C)c3)cc2c1`: the inhibition was 98.6% (active).
With `COc1ccc(Cc2nnc(NC(=O)c3cc(OC)c(OC)c(OC)c3)s2)cc1OC`, the inhibition was -2.97% (inactive).
To `Oc1ccccc1C=NC1CCCCC1N=Cc1ccccc1O` (configuration not stated) belongs -8.81% (inactive); to `O=[N+]([O-])c1cccc(Nc2c3ccccc3nc3ccccc23)c1`, 69.1% (active).

Source of the values: PubChem BioAssay AID1063 (University of Pittsburgh Molecular Library Screening Center, 2008).
